# From PubChem
# Rows were chosen to be rich in hits. Some 4.1% of all compounds tested hit in one or more screens of this group.
# PolyA inhibitor: polyadenylation inhibitors in yeast reporter cells, primary screen, luminescence, S. cerevisiae; 0.02% of 300,000 active; S. cerevisiae SKY197-pL101 polyadenylation reporter, beta-gal luminescence; efflux-impaired pdr1/pdr3 knockout yeast; score 100 = 6 SD above DMSO; activity score, % at 12 µM; AID 1875, 2009;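 active = lowest replicate activity score at least 50, where 100 means six control SD above control mean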;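 note: yeast exposed to compound for 9 h at 30 °C; higher score means more reporter readthrough which indicates perturbed polyadenylation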
# DAX1 inh-1: DAX1 (NR0B1) inhibitors on StAR promoter, primary screen, cell-based, luminescence, SF-1 (NR5A1), full-length DAX-1. HEK293T StAR-luciferase reporter, SF-1/DAX-1 repression relief. inhibition, % at 6.8 µM. 1.1% of 370,000 active. AID 652010, 2013;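 active = inhibition above the mean over all tested compounds plus 3 SD, cut at about 3.6% in these data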;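 note: 0% = DAX-1 cells with DMSO and 100% = cells lacking DAX-1 with DMSO; higher inhibition means more luminescence from relief of DAX-1 repression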
# hgDAF-12 ag: H. glycines DAF-12 receptor agonists, primary screen, cell-based, luminescence, HEK293, GAL4 fusion, UAS-luciferase; 1.8% of 370,000 active; Nuclear hormone receptor DAF-12 (Heterodera glycines), GAL4 fusion; HEK293 GAL4-hgDAF12 UAS-luciferase reporter, agonist luminescence; normalized to butyrate control; AID 687014, 2013; activation, % at 6.8 µM;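 active = activation above a cutoff set at the mean of all screened compounds plus 3 SD, cut at about 10% in these data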;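 note: 0% = DMSO wells and 100% = sodium butyrate wells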
# DAX1 inh-2: DAX1 (NR0B1) inhibitors, primary screen, cell-based, HEK293, Gal4-DAX1, luciferase luminescence; Nuclear receptor subfamily 0 group B member 1 (Homo sapiens), P51843; HEK293 Gal4-DAX1 luciferase reporter; inhibition, % at 6.75 µM; 0.99% of 340,000 active;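 active = inhibition above the mean over all tested compounds plus 3 SD, cut at about 4.2% in these data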;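 note: 0% = DAX1-transfected cells with DMSO and 100% = empty-vector control cells with DMSO; inhibition shows as a rise in luminescence from relieved DAX1 repression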
# Target sequence (P51843 207-470 limits assumed): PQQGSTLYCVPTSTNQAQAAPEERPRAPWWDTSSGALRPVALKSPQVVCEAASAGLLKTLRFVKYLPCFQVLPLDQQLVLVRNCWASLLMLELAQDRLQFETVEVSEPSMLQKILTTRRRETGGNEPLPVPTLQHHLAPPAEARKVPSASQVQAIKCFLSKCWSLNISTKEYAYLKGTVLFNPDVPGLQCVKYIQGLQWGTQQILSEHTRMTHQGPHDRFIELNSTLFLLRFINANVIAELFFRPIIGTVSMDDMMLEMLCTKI
# hcDAF-12 act: H. contortus DAF-12 nuclear receptor activators, primary screen, cell-based, luminescence, HEK293, lit1-tk-luc reporter; HEK293 hcDAF-12 lit1-tk-luc reporter; 0% DMSO, 100% Δ7-dafachronic acid; activation, % at 6.8 µM; 1.4% of 370,000 active; AID 652067, 2013;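 active = activation above the mean of all tested compounds plus 3 SD, cut at about 5.5% in these data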;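 note: 100% = response to 3 µM Δ7-dafachronic acid high control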
# ssDAF-12 act: S. stercoralis DAF-12 nuclear receptor activators, primary screen, cell-based, luminescence, HEK293, GRIP1 co-expression, lit1-tk-luc. Nuclear hormone receptor DAF-12 (Strongyloides stercoralis). HEK293 ssDAF-12/GRIP1 lit1-tk-luc reporter; % of 3 µM dafachronic acid response. activation, % at 6.8 µM. 1% of 370,000 active. AID 652126, 2013;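 active = activation above the mean over all tested compounds plus 3 SD, cut at about 0.9% in these data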;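 note: 0% = DMSO-only wells and 100% = 3 µM delta7-dafachronic acid wells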
# DAX1 inh confirm: DAX1 (NR0B1) inhibitors relieving SF-1 repression, confirmation, cell-based, luminescence, HEK293T, full-length DAX-1, SF-1 activated StAR promoter; shares compounds with DAX1 inh-1; HEK293T StAR-promoter luciferase reporter, SF-1/DAX-1 repression; inhibition, % at 6.8 µM; 87% of 2,400 active;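 active = inhibition above the average of every tested compound plus 3 SD, cut at about 3.8% in these data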;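 note: 0% = DAX-1 cells with DMSO and 100% = no DAX-1 control cells with DMSO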
# SF1 AF2mut Luc: StAR reporter signal changes without DAX1, counter-screen for DAX1 inhibitor project, cell-based, luminescence, AF-2 mutant SF-1, transactivation. AID 652136, 2013. 78% of 2,400 active. inhibition, % at 6.8 µM. HEK293 StAR-luciferase, SF-1 AF2 mutant. shares compounds with DAX1 inh-1;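 active = inhibition above the mean of all tested compounds plus 3 SD, cut at about 3% in these data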;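 note: 0% = DAX-1 transfected cells with DMSO and 100% = cells without DAX-1 with DMSO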
# Numbers without * were called inactive; . = no result shown; ! = not active in a repeat.
SMILES,PolyA inhibitor,DAX1 inh-1,hgDAF-12 ag,DAX1 inh-2,hcDAF-12 act,ssDAF-12 act,DAX1 inh confirm,SF1 AF2mut Luc
CCCN1CCN(CCCNC(=O)C(CC)n2nc(C)c3sc4ccccc4c3c2=O)CC1 (stereo not given),3,5.3*,1,1,2,-1,3,4.3*
O=C(O)CC1(CC(=O)NCc2cc(F)cc3c2OCOC3)CCCCC1,12,0,-2,3,0,-1,.,.
O=C(Nc1nnc(C2CC2)s1)C1COc2ccccc2O1 (stereo not given),-4,5.7*,12*,2,3,-1,11*,5.5*
O=C(CCc1nnc2n(Cc3ccc(F)cc3)c(=O)c3ccccc3n12)N1CCN(c2ccccn2)CC1,-6,-1,0,-1,0,-1,.,.
COc1cccc(CC(=O)Nc2ncc(C)s2)c1,19,0,2,-1,1,0,.,.
O=C(NCCc1ccccc1)c1ccc([N+](=O)[O-])cc1,-4,5.3*,10,-2,6,1,13*,7.1*
COc1ccc(/C=N/Nc2nccnc2Cl)cc1,-1,5.9*,12*,-1,5,0,14*,8.7*
COc1ccc(-c2csc(-c3ccc(C(=O)O)cc3)n2)cc1,2,4.7*,12*,3,4,1,12*,7.0*
Cc1ccc(/C=N\NC(=O)c2ccc3c(c2)OCO3)o1,-3,5.2*,5,1,5,0,4,2.9*
Cc1cc(N)n2ncc(-c3cccc(Br)c3)c2n1,.,4.9*,10,0,4,0,7.0*,3.7*
COc1ccc2oc(C(=O)N3CCc4ccccc43)c(C)c2c1,-12,11*,7,-2,4,1,15*,5.3*
Cc1ccc(CNC(=O)C2CCCN(c3cnccn3)C2)cc1 (stereo not given),-6,0,-2,0,0,-1,.,.
Cc1cccc(OCC(=O)Oc2ccc(Cl)cc2)c1,11,0,1,1,-1,-1,.,.
CC(C)(C)c1cc(NC(=O)c2cccs2)no1,4,11*,11*,0,4,1,12*,7.2*
CC[C@H](C)C(=O)O[C@H]1C[C@@H](C)C=C2C=C[C@H](C)[C@H](CC[C@@H]3C[C@@H](O)CC(=O)O3)[C@H]21,-4,5.2*!,1,0,0,-1,2,0
CCC(C)c1ccc(NC(=O)Nc2cccnc2)cc1 (stereo not given),1,6.4*,9,2,0,1,4.7*,3.6*
Cc1ccc2nc(SCC(=O)Nc3ccc(F)c([N+](=O)[O-])c3)[nH]c2c1,6,-1,0,0,-1,-1,.,.
Cc1ccc(C(C[N+](=O)[O-])c2c(C)[nH]n(-c3ccccc3)c2=O)cc1 (stereo not given),-91,0,2,1,1,-1,.,.
CC(C)c1nnc(NC(=O)c2ccc3ccccc3c2)s1,-20,12*,13*,2,5.7*,0,13*,8.1*
CC1(C)Cc2nc3sc4c(=O)n(CC(N)=O)cnc4c3cc2CO1,-7,0,3,0,0,0,.,.
NC(=O)N1CCN(C(=O)c2ccco2)CC1,-8,0,-2,1,1,-1,.,.
COc1ccccc1CCNC(=O)COc1cccc2c1OC(C)(C)C2,-5,4.6*,-3,0,-2,-1,0,0
COc1cc2nn(-c3ccccc3N)nc2cc1OC,.,4.7*,11*,3,3,0,6.7*,4.8*
CCCn1c2ccccc2c2cnn(CC(=O)NCCCN3C(C)CCCC3C)c(=O)c21 (stereo not given),5,5.6*,2,-1,0,-1,-1,-1
C=C(c1ccc2nc(NC(=O)OC)[nH]c2c1)c1cccs1,.,7.7*,5,0,2,0,37*,-8
SMILES,PolyA inhibitor,DAX1 inh-1,hgDAF-12 ag,DAX1 inh-2,hcDAF-12 act,ssDAF-12 act,DAX1 inh confirm,SF1 AF2mut Luc
CN1CCN(c2ccc(NC(=O)c3ccco3)cc2Cl)CC1,31,15*,10,0,5.9*,0,12*,5.2*
COc1ccccc1-c1nnc(Nc2nc3c(OC)cccc3s2)o1,1,-3,-7,-3,-2,-1,.,.
Cc1cccc(N/C(N)=N/c2nc(C)c(Cc3ccccc3)c(=O)[nH]2)c1,-6,0,-2,1,-1,-1,.,.
O=C(CSc1ccccc1)NC1CCCCCC1,8,6.2*,9,0,6.3*,0,7.7*,3.8*
COCCn1c(SCC(=O)Nc2ccccc2OC)nc2c([nH]c3ccccc32)c1=O,-9,-2,0,-1,4,0,.,.
O=[N+]([O-])c1ccccc1S(=O)(=O)Nc1cccc(-c2ccc(N3CCOCC3)nn2)c1,-7,5.2*,5,1,1,0,7.0*,5.2*
CC1=NN(c2ccccc2)C(=O)C1c1ccccc1 (stereo not given),-21,-1,0,-1,-2,-1,.,.
CCN(CC)CCCn1c2c(c(SCC(=O)N3CCCc4ccccc43)nc1=O)CCC2,-11,8.0*,1,0,0,-1,2,0
CC1(C)CC(=O)C=C(Nc2ccccc2NC(=O)c2cc(F)ccc2F)C1,.,-2,-1,.,0,-1,.,.
O=C(Nc1ccc(Cl)cc1[N+](=O)[O-])c1ccc2c(c1)OCCO2,-10,4.7*,6,0,2,-1,10*,4.2*
COc1ccc2cc3cc(C(=O)N4CCCCCC4)oc3nc2c1,-7,.,.,-1,.,.,.,.
CC(C)(C)c1ccc(C(=O)NC(=S)N2CCOCC2)cc1,-11,7.0*,13*,4,3,0,8.8*,3.4*
